Measured values as given in PubChem BioAssay AID720553 (National Center for Advancing Translational Sciences (NCATS), 2013).
The campaign covered roughly 340,000 compounds. About 3,300 (0.97%) were called active. The full list was thinned out, with actives kept by preference. Unmarked numbers belong to inactive results.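 Rule for the calls: active = maximum activity change below -70%; inconclusive = maximum activity change from -70% to -50%; inactive = maximum activity change above -50%.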

What follows are compounds tested on Potassium voltage-gated channel subfamily H member 2, brain isoform KCNH2 3.1 (human) (assay: qHTS for Inhibitors of KCHN2 3.1: Mutant qHTS). Settings: U2OS KCNH2 3.1, thallium flux FluxOr; stronger effect = lower value.
How it was run: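 U2OS cells transduced with KCNH2 3.1 mutant virus (1.77 x 10^8 /mL, 4 h), plated overnight at 37 C, loaded 45 min with FluxOr dye plus Red40 quencher. Thallium flux rate constant from kinetic reads after stimulation buffer, normalised to controls.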
% is set by controls: 0 for no effect and ±100 for the full control effect.

SMILES | activity change
COc1ccc(/C=C(\NC(=O)c2ccccc2)C(=O)NCCN2CCOCC2)cc1OC | -4.51%
C[C@@H]1CN([C@@H](C)CO)C(=O)CCCn2nncc2CO[C@H]1CN(C)Cc1ccc(C(F)(F)F)cc1 | 15.2%
O=C(Nc1ccc(S(=O)(=O)N2CCCCCC2)cc1)c1c(F)cccc1F | -17.5%
Cc1ccc2nc(-c3ccc(NC(=O)c4cccnc4)cc3)oc2c1 | -11.7%
COc1cc(C(=O)NCCOC(=O)c2cccc(N(C)C)c2)cc(OC)c1OC | -77.8% (active)
C[C@H]1Cn2cnc(C(=O)N[C@@H](Cc3c[nH]c4ccccc34)C(=O)OC(C)(C)C)c2C(=O)N1 | -11.5%
COc1ccc(Nc2nc(-c3ccccc3)cs2)cc1 | -83.5% (active)
O=C(COC(=O)c1ccc(S(=O)(=O)N2CCCCCC2)cc1)Nc1ccccc1C(F)(F)F | -2.65%
COCCn1c(SCC(=O)Nc2ccc(F)cc2F)nc2c(c1=O)SCC2 | -5.38%
Cn1c(SCC(=O)N2CCCc3ccccc32)nc2ccccc2c1=O | -2.54%
O=C(O)c1ccccc1Cc1ccc(F)c2ccccc12 | 1.01%
O=S1(=O)CCN(Cc2ccccc2)CC1 | -7.16%
COCCCNC(=O)COc1cc(C)c(Cl)c(C)c1 | 30.5%
COc1ccc(C(=O)C2CCCN(Cc3cccn3-c3ccccn3)C2)c(C)c1 (stereo not given) | -108% (active)
COc1ccc2[nH]c(=O)c(CN(CC3CCCO3)C(=O)Nc3ccccc3)cc2c1 (stereo not given) | 8.12%
CCc1nccn1S(=O)(=O)c1cccc([N+](=O)[O-])c1 | -98.3% (active)
CCCCCC(O)(CCN1CCCCC1)c1ccccc1 (stereo not given) | -102% (active)
CCCC(NC(=O)c1ccccc1)c1nc2ccccc2n1Cc1ccc(C(=O)OC)o1 (stereo not given) | -82% (active)
Cn1c(SCC(=O)Nc2cccc(NC(=O)c3cccs3)c2)nnc1-c1ccncc1 | -4.66%
C[C@H]1CN([C@@H](C)CO)S(=O)(=O)c2ccc(-c3cccc(F)c3)cc2O[C@@H]1CN(C)C | -7.52%
COc1ccc(F)c(-c2nc(CN3CCC(c4ccccc4)CC3)c(C)o2)c1 | -31.2%
O[C@@H]1C[C@H](c2ccccc2)N(Cc2cccs2)C[C@H]1n1cc(C2CC2)nn1 | -10.3%
CC(C)[C@H](NC(=O)c1ccccc1F)C(=O)Nc1cccc(S(=O)(=O)N2CCOCC2)c1 | 9.74%
Cc1cn([C@H]2C[C@H](O)[C@@H](CNC(=O)[C@H](N)Cc3cccnc3)O2)c(=O)[nH]c1=O | 0.448%
O=C(Nc1ccncc1)c1c(F)cccc1F | -70.9% (active)
C[C@H](CO)N1C[C@H](C)[C@@H](CN(C)Cc2ccc3c(c2)OCO3)OCc2cnnn2CCCC1=O | -0.449%
Cc1ccc(-n2c(SCC(=O)Nc3ccc4c(c3)OCO4)nnc2-c2ccoc2C)cc1 | -79.7% (active)
Cc1ccc(NC(=S)N/N=C2/CCCc3c(C)cc(C)cc32)cc1 | -3.22%

SMILES | activity change
CC1=C(C(=O)Nc2cccc(C(=O)NCC(C)c3ccccc3)c2)SCCO1 (stereo not given) | 3.22%
O=C(CCCN1C(=O)C2C3C=CC(C3)C2C1=O)N1CCN(c2ccccc2)CC1 (stereo not given) | 7.28%
Cc1ccc(C(=O)OCC(=O)NC2CCCCCCC2)cc1C | 8.83%
CSc1ncnc2c1ncn2CCCNCC1CCCCC1 | -15.7%
COc1cc(NC(=O)c2cncc(-c3ccc(C#N)cc3)c2)cc(C(=O)Nc2cccc(C(F)(F)F)c2)c1 | -82.3% (active)
O=C(COC(=O)c1cccc(Cl)c1)Nc1ccc2[nH]c(=O)[nH]c2c1 | -16.7%
Cc1cccc(C(=O)NC2CCN(CC(=O)Nc3cccc(Cl)c3)CC2)c1 | -1.48%
COC(=O)C[C@H]1C[C@@H]2c3cc(NC(=O)Nc4ccccc4)ccc3O[C@@H]2[C@@H](CO)O1 | 4.16%
COc1cccc(/C=C2\SC(=S)N(CCCC(=O)N3CCOCC3)C2=O)c1 | -1.71%
O=C(c1ccc(F)cc1)C1CCN(Cc2cn[nH]c2-c2ccccc2)CC1 | -104% (active)
CCCCN(CCCC)C(=O)CCS(=O)(=O)c1ccc2c(c1)n(C)c(=O)c(=O)n2C | -1.58%
COc1ccc(-c2ccc(CN3C(CC(C)C)C(=O)N(Cc4cn(CC5CCCCC5)nn4)CCS3(=O)=O)cc2)cc1 (stereo not given) | -16.5%
CCOC(=O)C=Cc1ccc(C(=O)OCC)[nH]1 | 6.88%
CSCCC(NC(=O)COc1ccccc1)C(=O)OCCOc1ccc(Br)cc1 (stereo not given) | -21.4%
O=C(Oc1ccc(Br)cc1C(=S)N1CCOCC1)c1cccc([N+](=O)[O-])c1 | -8.06%
COc1ccc(-c2ccc3[nH]c4c(c3c2)CCN2C[C@H]3[C@H](C)ON(C)[C@H]3C[C@@H]42)cc1 | -3.51%
CCOCCc1nn2c(=O)cc(CSCC(=O)Nc3cccc(C)c3C)nc2s1 | 4.66%
COc1cc(-c2nnc(NC(=O)CS(=O)(=O)c3ccc(Cl)cc3)o2)cc(OC)c1OC | 3.81%
CN1OC[C@@H]2CN(C(=O)c3ccc(-c4ccccc4)cc3)[C@H](c3ccc(-c4cccc(F)c4)cc3)C[C@@H]21 | -5.34%
COc1cc(C(=O)N2CCOC23CCN(Cc2ccccc2)CC3)cc(OC)c1OC | -5.15%
CC1=C(C(=O)N2CCOCC2)CC(CC(=O)NCC2CCCCC2)C(=O)N1Cc1ccc(F)cc1 (stereo not given) | -12.1%
O=C1c2ccccc2-c2ccccc2NC1O (stereo not given) | 2.59%
C[C@H]1CN([C@@H](C)CO)C(=O)CCCn2cc(nn2)CO[C@@H]1CN(C)S(=O)(=O)c1ccc(-n2cccn2)cc1 | 5.9%
CCN(CC)C(=O)C1=C(C)N(Cc2ccc(OC)cc2)C(=O)C(CC(=O)NCCCCc2ccccc2)C1 (stereo not given) | -3.76%
COc1ccc(OC)c(NC(=O)C2CCCN2S(=O)(=O)c2ccc3c(c2)CC(C)N3C(C)=O)c1 (stereo not given) | 12.8%
CCCc1ccc(OCC(O)CN2CCN(C(=O)OCC)CC2)cc1 (stereo not given) | -6.68%
Cc1ccc(C)c(NC(=S)NNC(=O)c2csc(C)c2)c1 | -0.222%
